The panel holds about 83,000 compounds, 20% with a hit somewhere; the sample as a whole holds those more often.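 Growth was measured after 48 h exposure to one concentration of compound in 96-well plates. Values under 10 count as active.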 Unmarked numbers belong to inactive results. Calls of active or inactive are those of the source.
Each compound was assayed on NCI-H322M lung (assay: NCI-60 one-dose screen, 48 h (100 = growth as untreated, 0 = no growth, -100 = all killed)). Details: 10 µM.

SMILES | growth
O=C(NO)c1ccc(Cn2ccc3c(Nc4ccccc4)ncnc32)cc1 | 42.7%
N#Cc1ccc(-c2nn(-c3ccc(C(=O)O)cc3)cc2CNc2cccc(Br)c2)cc1 | 85.5%
O=C(c1ccc(Cl)cc1)C1[C@H](c2ccccc2Br)[C@@H](c2ccccc2)NC12C(=O)Nc1ccccc12 (some centres not stated) | 42.1%
CC1(C)CC[C@]2(C(=O)Nc3ccccc3)CC[C@]3(C)C(=CC[C@@H]4[C@@]5(C)CC[C@H](N)C(C)(C)[C@@H]5CC[C@]43C)[C@H]2C1 | 105%
CC(=C(c1ccc(OCCCN(C)C)cc1)c1ccc(OCCCN(C)C)cc1)c1ccccc1 | -100% (active)
Cc1ccc(/C=C/C(=O)c2ccc(S(=O)(=O)NCCNc3nc(Nc4ccc(F)cc4)nc(N(C)C)n3)cc2)cc1 | 48.5%
COc1ccc(C(=O)Nc2sc3c(c2C#N)CCC(=O)C3)cc1C(F)(F)F | 85.9%
COc1ccc2nc(Cl)c(-c3cc(-c4ccccc4)nc(=S)[nH]3)cc2c1 | 89.4%
Cc1ccc(-c2cc(C(=O)N=Nc3c(O)[nH]c4ccccc34)c3ccccc3n2)cc1 | 69.8%
C#Cc1ccc(S(=O)(=O)Nc2cccc(-c3csc(NC(C)=O)n3)c2)cc1 | 98.9%
CC(C)C1=C[C@@]23CC[C@@H]4[C@](C)(CCC[C@]4(C)C(=O)NCc4ccccc4)[C@H]2C[C@@H]1[C@H]1C(=O)CCC(=O)[C@H]13 | 93.4%
COc1ccc(C(=O)NC(=S)N2CCN(c3ncnc4c3cnn4-c3ccccc3)CC2)cc1 | 66.8%

— PubChem BioAssay (NCI)
